Assay results: PubChem BioAssay AID425 (Sanford-Burnham Center for Chemical Genomics, 2006)
Several values for one entry are separate records, joined by “and”; a condition that tells them apart may be missing. Equal entries are not always repeated. The campaign covered roughly 110,000 compounds. About 190 (0.17%) were called active. No stated cut-off is given here; in the data, active means inhibition above about 50%; inactive means the rest. Many of the other results were omitted from the sample, so actives are more common in it than they were. Potency and affinity values are given separately. Where a structure was tested more than once in an assay, its records may differ in their call.

The molecules below were run against Dual specificity protein phosphatase 6 (Rattus norvegicus) (UniProt Q64346) (assay: inhibition of rat DUSP6 enzyme activity – biochemical, in vitro, primary screen (AID 425;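 further: plate controls were vehicle for no effect and reference inhibitor for full effect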)). Conditions: recombinant MKP-3 phosphatase activity, fluorescence; at 20 µM; stronger effect = higher value.
Dual specificity protein phosphatase 6 (Rattus norvegicus), sequence (Q64346 whole entry, looked up): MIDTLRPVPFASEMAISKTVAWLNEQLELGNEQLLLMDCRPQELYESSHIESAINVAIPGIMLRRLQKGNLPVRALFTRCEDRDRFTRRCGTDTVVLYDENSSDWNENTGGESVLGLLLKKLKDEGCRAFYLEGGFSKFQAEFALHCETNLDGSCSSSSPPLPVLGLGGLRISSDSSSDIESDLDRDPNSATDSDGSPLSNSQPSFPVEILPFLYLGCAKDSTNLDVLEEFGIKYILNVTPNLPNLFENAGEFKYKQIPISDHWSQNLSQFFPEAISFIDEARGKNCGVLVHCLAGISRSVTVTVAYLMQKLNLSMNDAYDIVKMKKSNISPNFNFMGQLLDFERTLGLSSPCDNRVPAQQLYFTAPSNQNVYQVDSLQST
With `Oc1cccc(C=Nc2ccc(Cl)c(Cl)c2)c1` the inhibition was -1.5% (inactive).
`O=c1c2c3c(sc2n2c(=S)[nH]nc2n1-c1ccccc1)CCCCC3` was tested, and the inhibition was 1.2% (inactive).
For `CCOc1cccc(=O)c2c(C)oc(C)c12`, the inhibition was 1.6% (inactive).
`CC(=O)Nc1ccc(S(=O)(=O)Nc2cc(C)ccc2C)cc1` was tested, and the inhibition was 0.4% (inactive).
`CCOc1ccc(N2C(=O)/C(=C/c3ccc(I)o3)C(=O)NC2=S)cc1` was tested, and the inhibition was 107% (active).
With `CNc1ccc2c(O)cc(S(=O)(=O)O)cc2c1` the inhibition was 65.1% (active).
For `COc1ccc(Cn2c3nc4ccccc4nc3c3c(=O)n(Cc4ccco4)cnc32)cc1`, the inhibition was 2.5% (inactive).
With `O=C(NN=C1CCN(Cc2ccccc2)CC1)c1sc2ccccc2c1Cl` the inhibition was 0.3% (inactive).
In the case of `Cc1ccc(C(=O)O)cc1-n1c(C)ccc1C`, the inhibition is reported as 59% (active).
`Cc1ccc(N2C(=O)NC(=O)/C(=C\c3ccc(I)o3)C2=O)cc1` was tested, and the inhibition was 5.4% (inactive).
For `O=C1C(Nc2ccc(Cl)cc2)=C(N2CCOCC2)C(=O)c2ccccc21`, the inhibition was 2% (inactive).
In the case of `O=C(CN1C(=O)S/C(=C/c2ccccc2F)C1=O)Nc1ccccc1C(=O)O`, the inhibition is reported as 6.5% (inactive).
With `Cc1c(N2C(=O)c3cccc([N+](=O)[O-])c3C2=O)c(=O)n(-c2ccccc2)n1C` the inhibition was 1.8% (inactive).
For `Cc1ccc2[nH]c(C)c(CC(=O)N/N=C/c3cccnc3)c2c1`, the inhibition was -2% (inactive).
In the case of `COc1ccc(CCNC(=O)C2CCN(S(=O)(=O)N3CCCCC3)CC2)cc1OC`, the inhibition is reported as -1.4% (inactive).
In the case of `CCn1c(/N=C/c2c[nH]c3ccccc23)nc2ccccc21`, the inhibition is reported as -7.4% (inactive).
`Cc1cc([N+](=O)[O-])ccc1N1C(=O)c2ccccc2C1=O` was tested, and the inhibition was -1.5% (inactive).
In the case of `COc1ccc(/C=C2\SC(=O)N(CC(=O)Nc3nccs3)C2=O)cc1OC`, the inhibition is reported as 0% (inactive).
In the case of `Nc1cc(S(=O)(=O)O)cc2cccc(S(=O)(=O)O)c12`, the inhibition is reported as -2% (inactive).
`O=C1c2ccccc2-c2onc3ccc(NC4CCCCC4)c1c23` was tested, and the inhibition was -1.7% (inactive).
With `COc1ccc(CCCc2nnc(SCC(=O)Nc3ncc(C)s3)o2)cc1` the inhibition was -9.2% (inactive).
With `Cn1c(/N=C/c2c(O)ccc3ccccc23)nc2ccccc21` the inhibition was -12.4% (inactive).
`Cc1ccc(-n2c3c(cc(C(=O)NCCCN4CCOCC4)c2=O)C(=O)CC(C)(C)C3)cc1` was tested, and the inhibition was -7.6% (inactive).
In the case of `O=C(Cn1nc(Cc2cccnc2)c2ccccc2c1=O)Nc1ccc2c(c1)OCO2`, the inhibition is reported as -0.1% (inactive).
With `C=CCN1C(=O)/C(=C\c2ccc(-c3ccc([N+](=O)[O-])cc3)o2)C(=O)NC1=S` the inhibition was 25.4% (inactive).
In the case of `Cc1cc(C(=O)O)ccc1-n1c(C)ccc1C`, the inhibition is reported as 55% (active) and 10.8% (inactive).
With `Cc1ccc(-c2[nH]n3c(=O)cc(-c4ccc([N+](=O)[O-])cc4)nc3c2C)cc1` the inhibition was -3.9% (inactive).
In the case of `O=C1NC(=Nc2ccc(Br)cc2)S/C1=C\c1ccccc1[N+](=O)[O-]`, the inhibition is reported as 1.9% (inactive).
`CCOC(=O)N1CCC(N2C(=O)c3ccccc3C2=O)CC1` was tested, and the inhibition was 1.8% (inactive).
In the case of `O=C(Nc1ccccc1Cl)c1cccc(NC(=O)C(F)(F)F)c1`, the inhibition is reported as 98.8% (active).
For `O=C(c1oc2ccccc2c1N1CCCCC1)N1CCCCC1`, the inhibition was 2.6% (inactive).
For `COC(=O)c1c(NC(=O)c2c(C)noc2C)sc2c1CCCCCC2`, the inhibition was -8.3% (inactive).
For `O=C(O)c1cccc(NC2=C(Cl)C(=O)N(c3ccc(Cl)cc3)C2=O)c1`, the inhibition was 7.4% (inactive).
`O=C(COc1ccc(Cl)cc1)Nc1ncccn1` was tested, and the inhibition was -2.2% (inactive).
`COC(=O)N(C)c1nc2ccccc2s1` was tested, and the inhibition was -5% (inactive).
`Cc1ccc(C2SCC(=O)N2CCCN(C)C)cc1` (centres undefined) was tested, and the inhibition was -0.2% (inactive).
With `Cc1cccc(-c2nnc(SCc3nc4ccccc4[nH]3)n2Cc2ccco2)c1` the inhibition was -6.8% (inactive).
For `CC(=O)Nc1ccc(S(=O)(=O)/N=C2/NC(=O)CS2)cc1`, the inhibition was -0.8% (inactive).
`Cc1ccc(S(=O)(=O)N=C2C=CC(=O)C=C2)c(C)c1` was tested, and the inhibition was 7.6% (inactive).
`Cc1ccc(C)c(C(=O)COC(=O)c2ccc(Br)o2)c1` was tested, and the inhibition was -15.9% (inactive).
In the case of `CC1=CC(=O)C=C/C1=N/OC1=C(O/N=C2/C=CC(=O)C=C2C)C(=O)c2ccccc2C1=O`, the inhibition is reported as 66% (active).
With `O=C(Nc1ccc2nn(-c3ccccc3)nc2c1)c1cc(I)ccc1Cl` the inhibition was 3.4% (inactive).
In the case of `Cn1cnnc1Sc1nc2c(c(=O)n(C)c(=O)n2C)n1C`, the inhibition is reported as -3.7% (inactive).
For `O=[N+]([O-])c1ccc(C=Nc2ccc(Oc3ccccc3)cc2)s1`, the inhibition was 0.3% (inactive).
With `Oc1oc(-c2ccccc2)nc1C=Nc1ccc(Cl)c2cccnc12` the inhibition was 3.9% (inactive).
For `CC(C)Cn1c(=S)[nH]c2sc3c(c2c1=O)CC(C)(C)OC3`, the inhibition was 3.9% (inactive).
`Cc1ccc(-c2nnc(NC(=O)Nc3ccc(Cl)c(Cl)c3)s2)cc1` was tested, and the inhibition was -1.5% (inactive).
`CN(C)c1ccc(/C=C/C=C/c2cc[n+](CCCS(=O)(=O)[O-])cc2)cc1` was tested, and the inhibition was 5% (inactive).
`COc1ccc(NC(=O)c2ccco2)cc1NC(=O)c1ccco1` was tested, and the inhibition was 0.7% (inactive).
`CC(Oc1ccc(Cl)cc1Cl)C(=O)N1CCN(Cc2ccccc2)CC1` (centres undefined) was tested, and the inhibition was -0.2% (inactive).
With `Cc1c(NC(=O)COc2ccccc2[N+](=O)[O-])cccc1-c1nc2ncccc2o1` the inhibition was 59.4% (active).
`COc1cccc(C2/C(=C(\O)c3c(C)nc4c(C)cccn34)C(=O)C(=O)N2CCCN(C)C)c1` (centres undefined) was tested, and the inhibition was -2.7% (inactive).
For `Cc1ccc(C)n1-c1cc(C(=O)O)ccc1Cl`, the inhibition was 101% (active).
`O=C(O)COc1ccc2c(=O)c(-c3ccc(Cl)cc3)coc2c1` was tested, and the inhibition was 2% (inactive).
`Oc1ccccc1/C=N/Nc1cc(N2CCCC2)nc(N2CCCC2)n1` was tested, and the inhibition was 119% (active).
In the case of `COc1ccccc1/C=C1/C(=O)NC(=O)N(c2ccccc2OC)C1=O`, the inhibition is reported as -1.2% (inactive).
For `O=C1c2ccccc2C(=O)N1/N=C/c1ccc(Cl)c([N+](=O)[O-])c1`, the inhibition was -2.1% (inactive).
In the case of `CCOc1ccc(N(CC(=O)NCc2ccc(Cl)cc2)S(C)(=O)=O)cc1`, the inhibition is reported as -2.6% (inactive).
For `CCCCCCCC(=O)N/N=C/c1c[nH]c2ccccc12`, the inhibition was 4.3% (inactive).
For `O=C(CNc1cccc2ccccc12)N/N=C/c1cn(Cc2ccccc2)c2ccccc12`, the inhibition was 4.7% (inactive).
For `CN(Cc1ccccc1)S(=O)(=O)c1ccc2[nH]c(=O)oc2c1`, the inhibition was -2.6% (inactive).
For `CCOc1ccccc1C=Nc1ccc(O)cc1`, the inhibition was 116% (active).
`COc1ccccc1C=C1C(=O)NC(=S)N(c2ccccc2F)C1=O` was tested, and the inhibition was 3% (inactive).
In the case of `COc1ccc(OC)c(/C=c2\sc3nc(-c4cccs4)nn3c2=O)c1`, the inhibition is reported as 0.4% (inactive).
`NC(=S)n1[nH]c(-c2ccccc2)c(N=Nc2ccc(C(=O)O)cc2)c1=O` was tested, and the inhibition was -0.5% (inactive).
With `Cc1cc(N2CCCC(C(=O)Nc3ccc4c(c3)CCC4)C2)n2ncnc2n1` (centres undefined) the inhibition was -8.9% (inactive).
With `O=C(NN=C(C1CC1)C1CC1)c1cc2ccccc2cc1O` the inhibition was 1.9% (inactive).
In the case of `CCN1CCN(CCCNC(=O)Cn2cc3c(n2)CCCC3)CC1`, the inhibition is reported as -12% (inactive).
In the case of `CCOC(=O)c1nnn(-c2nonc2N)c1CNC(C)C`, the inhibition is reported as 6.2% (inactive).
With `O=C1C(N2CCOCC2)=C/C(=N\S(=O)(=O)c2ccc(Cl)cc2)c2ccccc21` the inhibition was 5.9% (inactive).
`COC(=O)c1cc(C(=O)NC2CCCCCC2)cc([N+](=O)[O-])c1` was tested, and the inhibition was -3.5% (inactive).
`O=C1NC(=O)N(c2ccccc2F)C(=O)/C1=C/c1ccc(I)o1` was tested, and the inhibition was 12.9% (inactive).
With `O=C(O)c1ccccc1-c1ccc(/C=c2\sc3nc4cc(Br)cnc4n3c2=O)o1` the inhibition was 52.1% (active).
In the case of `CC(C)CSc1nc2c(c(=O)[nH]c(=O)n2C)n1CC(O)COc1cccc2ccccc12` (centres undefined), the inhibition is reported as -2.5% (inactive).
In the case of `CC(=O)Nc1ccc(N=Cc2ccc([N+](=O)[O-])s2)cc1`, the inhibition is reported as 1.2% (inactive).
In the case of `O=C(Nc1ccc(Cl)c(Cl)c1)Nc1nnc(-c2ccccc2)s1`, the inhibition is reported as -2.8% (inactive).
In the case of `CCn1cc(C(C)NC(=O)COc2ccc(Cl)cc2C)c(C)n1` (centres undefined), the inhibition is reported as -4% (inactive).
With `CCSc1nnc(Cn2c(=O)sc3ccccc32)n1C` the inhibition was 0.4% (inactive).
`O=C(O)C1Nc2c(C(=O)N3CCCC3)cccc2C2C=CCC12` (centres undefined) was tested, and the inhibition was 5% (inactive).
In the case of `CCCCSc1nc(C)c(CC(=O)OC)c(=O)[nH]1`, the inhibition is reported as -20.2% (inactive).
For `Cc1ccc(S(=O)(=O)/N=C2/C=C(Sc3nnnn3-c3ccccc3)C(=O)c3ccccc32)cc1`, the inhibition was 27.3% (inactive).
`O=S1(=O)N=C2CCCN2C(c2ccc(F)cc2)N1` (centres undefined) was tested, and the inhibition was -14.7% (inactive).
In the case of `CCc1ccc(OCC(=O)NCCN(C)C)c(Br)c1`, the inhibition is reported as -12% (inactive).
With `CN(Cc1ccccc1)c1oc(-c2ccco2)nc1C#N` the inhibition was -1.5% (inactive).
For `C=CCN1C(=O)/C(=C\c2ccc(I)o2)C(=O)NC1=S`, the inhibition was 4.5% (inactive).
For `CCOc1ccccc1C=Nc1cc(Cl)cc(Cl)c1`, the inhibition was -0.8% (inactive).
In the case of `Cc1ccn2c(-c3csc(Nc4cccc(O)c4)n3)c(C)nc2c1`, the inhibition is reported as 2.7% (inactive).
`Cc1cc(N)ccc1-n1c(C)ccc1C` was tested, and the inhibition was -1.5% (inactive).
`Cc1c(Cl)ccc2c1NC(C(=O)O)C1CC=CC21` (centres undefined) was tested, and the inhibition was 107% (active).
`COc1ccc(C(=O)c2no[n+]([O-])c2C(=O)c2ccc(OC)cc2)cc1` was tested, and the inhibition was -8.8% (inactive).
For `O=C(CSc1nc2ccc(N3C(=O)c4ccccc4C3=O)cc2s1)Nc1cccc([N+](=O)[O-])c1`, the inhibition was 14.1% (inactive).
`O=S(=O)(c1cc(Cl)cc(Cl)c1O)c1cc(Cl)cc(Cl)c1O` was tested, and the inhibition was -3.1% (inactive).
For `Nn1c(SCC(=O)NC2CCCCC2)nnc1-c1ccccc1`, the inhibition was -1.2% (inactive).
For `O=C1NC(=S)N(c2ccccc2F)C(=O)/C1=C/c1ccc(OCc2cccc(C(=O)O)c2)cc1`, the inhibition was 68.5% (active).
For `O=C(Cc1ccccc1)Nc1cc(C(=O)O)cc(C(=O)O)c1`, the inhibition was 0.2% (inactive).
In the case of `COc1cc(/C=N/Nc2nncc(=O)[nH]2)ccc1O`, the inhibition is reported as -0.1% (inactive).
`CCN1CCOC(c2ccccc2)C(C(=O)OC)C1C(=O)OC` (centres undefined) was tested, and the inhibition was 49.2% (inactive).
In the case of `CCCOc1cccc(C(=O)Nc2ccc(Br)cc2C(=O)O)c1`, the inhibition is reported as 2.6% (inactive).
With `Cc1c(C)c2ccc(OCC(=O)c3ccc(-c4ccccc4)cc3)cc2oc1=O` the inhibition was 1.8% (inactive).
